Values joined by “and” are separate entries in the source; they are usually repeats but may differ in a detail not shown here. Identical values can stand only once. Records with an inconclusive call do not appear. Active and inactive are the calls of the source.
Note: % of control where 0% means no effect.

One test can be described thus: qHTS assay for small molecule activators of the p53 signaling pathway (AID 651743; active = well fitted activation curve with a large enough effect in the signal ratio, not every such curve was filed as active; the % refers to the signal ratio; note: series mostly up to about 92 µM). The settings on record: HCT-116 p53RE-bla, beta-lactamase FRET ratio, 16 h; activation: hits give high values. The procedure, abridged:
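After 16 hours compound treatment at 37 C, HCT-116 cells stably expressing p53RE-driven beta-lactamase were loaded with LiveBLAzer B/G FRET substrate for 2 hours at room temperature. Fluorescence intensity served as the p53 activation read-out.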
With `CCNc1nc(Cl)nc(NC(C)C)n1`, the activation is -2.86% (inactive) and -1.26% (inactive).

In the case of `CCOCN(C(=O)CCl)c1c(C)cccc1CC`, the activation is -6.37% (inactive) and -3.12% (inactive).

For `ClC(Cl)=C(c1ccc(Cl)cc1)c1ccc(Cl)cc1`, the activation was -3.15% (inactive) and -5.84% (inactive) and 6.09% (inactive).

On to `ClC1=C(Cl)C2(Cl)C3C4C=CC(C4)C3C1(Cl)C2(Cl)Cl` (stereo unspecified), for which the activation was 0.0105% (inactive).

Take `O=C(O)COc1ccc(Cl)cc1Cl`: the activation was -2.21% (inactive) [middle of 4 runs].

In the case of `COC(=O)NC(=S)Nc1ccccc1NC(=S)NC(=O)OC`, the activation was 0% (inactive) and 3.95% (inactive).

In the case of `C/C=C/c1ccc2c(c1)OCO2`, the activation was -2.48% (inactive).

Regarding `COP(=S)(OC)Oc1ccc([N+](=O)[O-])cc1`, the activation was 0.285% (inactive) and 1.15% (inactive).

As for `O=S1OCC2C(CO1)C1(Cl)C(Cl)=C(Cl)C2(Cl)C1(Cl)Cl` (stereo unspecified), the activation was -4.01% (inactive).

As for `ClC1=C(Cl)C2(Cl)C3C(Cl)C=CC3C1(Cl)C2(Cl)Cl` (stereo unspecified), the activation is 1.8% (inactive).

For `CNC(=O)O/N=C/C(C)(C)SC`, the activation was -1.27% (inactive) and -5.37% (inactive) and -5.16% (inactive).

Consider `c1ccc(N=Nc2ccccc2)cc1`, for which the activation is -2.32% (inactive) and -5.83% (inactive).

A further test in a line: qHTS assay for small molecule activators of the nuclear factor-kappa B (NF-kB) signaling pathway (AID 651749; active = well fitted activation curve with a large enough effect in the signal ratio; the % refers to the signal ratio; note: series mostly up to about 77 µM). Particulars: NF-kB-bla ME-180 cells, beta-lactamase FRET ratio, 16 h; activation: hits give high values. In outline: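 Activation measured after 16 hr compound treatment at 37C, 5% CO2, of 2,000 ME-180 cells/well stably expressing an NF-kB response element–driven beta-lactamase reporter, via FRET-disruption fluorescence.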
Take `CCNc1nc(Cl)nc(NC(C)C)n1`: the activation was -0.0541% (inactive) and -0.0593% (inactive).

`CCOCN(C(=O)CCl)c1c(C)cccc1CC`: the activation was -2.07% (inactive) and -2.02% (inactive).

In the case of `COC(=O)NC(=S)Nc1ccccc1NC(=S)NC(=O)OC`, the activation was 0.272% (inactive) and -1.52% (inactive).

Turning to `COP(=S)(OC)Oc1ccc([N+](=O)[O-])cc1`, the activation is -0.601% (inactive).

Regarding `O=S1OCC2C(CO1)C1(Cl)C(Cl)=C(Cl)C2(Cl)C1(Cl)Cl` (stereo unspecified), the activation is 1.74% (inactive).

As to `C=CCc1ccc(OC)cc1`, the activation was -0.38% (inactive).

As to `CNC(=O)O/N=C/C(C)(C)SC`, the activation is -0.362% (inactive) and -4.25% (inactive) and 1.36% (inactive).

As for `c1ccc(N=Nc2ccccc2)cc1`, the activation was -0.765% (inactive) and -3.19% (inactive).

On to `CCc1cccc(CC)c1N(COC)C(=O)CCl`, for which the activation is -1.33% (inactive) and -2.4% (inactive).
